# Reference: PubChem BioAssay (NCATS)
# A number with no mark means an inactive call. Inconclusive results are not listed. A call without a number means that no potency is given here. Calls of active or inactive are those of the source. Unless noted, the call rests on the fitted dose curve; in most records, active means well fitted curve in the direction sought with a large enough effect; inconclusive means small, poorly fitted or top-dose-only effect, or another doubt; inactive means no such curve, though single readings can be large; an effect the other way counts as inactive or inconclusive.
# How the values were obtained:
# [1] = target: Lysosomal acid glucosylceramidase (Homo sapiens) (UniProt P04062); test: Glucocerebrosidase-p2 (AID 348; in the data active means potency below about 10 µM; further: potency means the concentration at half of the fitted maximal effect); conditions: purified GBA, blue fluorogenic substrate, 40 min
# In short: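 Compounds titrated from 0.6 nM upwards against 0.2 nM enzyme in pH 5.9 citric acid/KH2PO4, taurocholate, tween-20; blue fluorogenic substrate 80 uM, 40 min room temperature, stopped and read Ex 365/Em 440 for AC50.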
# [2] = NFAT Signaling Pathway (AID 444; active means well fitted curve in either direction with a large enough effect, not every such curve was filed as active;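 further: carbachol stimulus at about its EC50 of 1 µM final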); conditions: Jurkat NFAT-bla M1, carbachol, beta-lactamase ratio, 5 h; at 7.69 µM (top of the series) unless noted
# In short: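 Jurkat cells carrying an NFAT-driven β-lactamase reporter and co-transfected muscarinic M1 receptor were treated with compound plus carbachol (1 uM final, an EC50 level) for 5 h at 37 °C. CCF4 loading followed for 1 h at RT; 460/530 nm ratio gave %activity.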
# [3] = Stat Signaling Pathway (AID 446; active means well fitted curve in either direction with a large enough effect, not every such curve was filed as active;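 further: ME-180 cervical cancer cells given 40 pM IL-6 alongside compound; SIE-controlled beta-lactamase reporter measured as 460/530 nm FRET emission ratio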); conditions: ME-180 SIE beta-lactamase reporter, IL-6 stimulated, 5 h; at 7.69 µM (top of the series) unless noted
# In short: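 Reporter line: ME-180 cervical carcinoma, SIE-beta-lactamase. Treatment: compound with 40 pM IL-6, 5 hrs, 37 C, in low-serum OPTI-MEM with 10 mM HEPES pH 7.3. Detection: 460/530 nm fluorescence.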
# [4] = target: Glucocorticoid receptor (Homo sapiens) (UniProt P04150); test: GR-GFP Redistribution (AID 450;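 active means compounds whose dose series gives a full or clear partial fitted curve of increased nuclear translocation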; further: potency means the concentration at half of the fitted maximal effect); conditions: U2OS GR-GFP nuclear translocation, laser cytometry, 2 h
# [5] = target: Glucocorticoid receptor (Homo sapiens) (UniProt P04150); test: GR-EFC Redistribution (AID 451; calls by dose curve; further: potency means the concentration at half of the fitted maximal effect); conditions: CHO-K1 GR-EFC translocation, beta-gal luminescence, 2 h
# In short: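 CHO-K1 cells stably expressing nuclear-localized β-gal enzyme acceptor and GR fused C-terminally to the enzyme donor fragment; ligand-driven nuclear translocation restores β-gal by complementation. Compounds titrated up to 46 uM final, 2 h at 37 °C; luminescence read.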
# [6] = target: Mitogen-activated protein kinase 10 (Mus musculus) (UniProt Q61831); test: JNK3 AlphaScreen Assay (AID 530; active means well fitted curve in either direction with a large enough effect, not every such curve was filed as active;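 further: kinase came from lysate of stimulated human HepG2 cells; signal reports phosphorylation of biotinylated GST-cJun 1-79 at Ser73 with 10 µM ATP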); conditions: JNK3 lysate, c-Jun phosphorylation; series mostly up to 57.1 µM
# In short: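 JNK3 came from HepG2 lysates pre-activated with IL-1beta and TNF-alpha and phosphorylated biotinylated GST-cJun (1-79) at 10 uM ATP, pH 7.6, room temperature. Compounds were titrated. AlphaScreen signal used anti-phospho-cJun (Ser73) antibody.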
# [7] = target: 3',5'-cyclic-AMP phosphodiesterase 4B (Homo sapiens) (UniProt Q07343); test: qHTS Assay for Inhibitors of PDE-IV (AID 607; active means well fitted activation curve with a large enough effect in the main read-out, with a control signal flat, not every such curve was filed as active; further: potency means the concentration at half of the fitted maximal effect); conditions: HEK293 ACTOne CNG channel cells, membrane potential fluorescence; series mostly up to 22.9 µM
# In short: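 Cell-based read-out of cAMP via a modified cyclic nucleotide-gated channel and membrane potential dye (535/590 nm) in HEK293 cells expressing PDE4 endogenously. Compounds tested up to 22.9 uM final; 100 uM RO 20-1724 reference.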
# [8] = target: Cytochrome P450 3A4 (Homo sapiens) (UniProt P08684); test: qHTS Assay for Activators of Cytochrome P450 3A4 (AID 885); conditions: recombinant CYP3A4, Luciferin-PPXE luminescence, 60 min; series mostly up to 57.1 µM; further: nearly all actives have a fitted effect of over 65% in size
# In short: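 Signal was normalized against complete inhibition by 57 uM ketoconazole. The reaction used 20nM CYP3A4 with 25uM Luciferin-PPXE, 10-min compound preincubation and a 60-min NADPH-supported step at RT.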
# [9] = target: Dual specificity protein kinase CLK4 (Homo sapiens) (UniProt Q9HAZ1); test: qHTS Assay for Inhibitors of CDC-like Kinase 4 (Kinase-Glo Assay) (AID 1770); conditions: recombinant Clk4, Kinase-Glo ATP depletion luminescence; series mostly up to 66.7 µM; further: nearly all actives have a fitted effect of over 65% in size; further: potency means the concentration at half of the fitted maximal effect
# In short: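 Inhibition was judged from remaining ATP, measured by Ultra-Glo luciferase bioluminescence after Clk4 (25 nM) had acted on RS peptide at 1 uM ATP for 4.5 hours, room temperature.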
# [10] = target: Dual specificity protein kinase CLK4 (Homo sapiens) (UniProt Q9HAZ1); test: qHTS Assay for Inhibitors of CDC-like Kinase 4 (ADP-Glo Assay) (AID 1771); conditions: recombinant CLK4, ADP-Glo luminescence; series mostly up to 80 µM; further: nearly all actives have a fitted effect of over 70% in size; further: potency means the concentration at half of the fitted maximal effect
# In short: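 Clk4 (25 nM) was incubated 1 hr at room temperature with 100 uM RS repeat peptide and 1 uM ATP in buffer with 2 mM MgCl2, 0.5 mM EGTA, 2.5 mM DTT. ADP formed was quantified by ADP-Glo luminescence.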
# [11] = target: Dual specificity protein kinase CLK4 (Homo sapiens) (UniProt Q9HAZ1); test: qHTS Assay for Inhibitors of CDC-like Kinase 4 (ADP-FP Assay) (AID 1795); conditions: Transcreener ADP fluorescence polarization; series mostly up to 50 µM; further: nearly all actives have a fitted effect of over 60% in size; further: potency means the concentration at half of the fitted maximal effect;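 on activity change, negative = inhibition: recombinant human CLK4 phosphorylating RS repeat peptide at 1 µM ATP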
# In short: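 Inhibition of ADP formation by 6.25 nM Clk4 is measured using 1 uM ATP and 100 uM RS repeat peptide over one hour. Produced ADP displaces a fluorescent tracer from antibody, lowering polarization.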
# [12] = target: Ubiquitin carboxyl-terminal hydrolase 1 (Homo sapiens) (UniProt O94782); test: Inhibitors of USP1/UAF1: Pilot qHTS (AID 504865); conditions: purified USP1/UAF1, Ub-rhodamine cleavage fluorescence; series mostly up to 54.9 µM; further: nearly all actives have a fitted effect of over 35% in size; further: potency means the concentration at half of the fitted maximal effect;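 on activity change, negative = inhibition: rhodamine fluorescence freed from ubiquitin-rhodamine substrate followed over time; top concentration of the series differs between compounds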
# In short: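 Kinetic fluorescence assay: 1nM USP1/UAF1, 15 min compound preincubation, then 150nM Ub-Rho; 480/540 nm.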
# [13] = Primary qHTS for small molecule stabilizers of the endoplasmic reticulum resident proteome: Secreted ER Calcium Modulated Protein (SERCaMP) assay (AID 1508630); conditions: SH-SY5Y GLuc-SERCaMP (Gaussia luciferase released on ER calcium loss) secretion, thapsigargin, luminescence; series mostly up to 38.4 µM
# In short: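 GLuc-SERCaMP-expressing SH-SY5Y cells, pretreated 16 h with compound, are challenged with thapsigargin to empty ER calcium stores; after 4 h, coelenterazine is added directly to the medium and luminescence is imaged.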
# [14] = AP1 Signaling Pathway (AID 357; active means well fitted curve in either direction with a large enough effect, not every such curve was filed as active;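 further: ME-180 reporter cells stimulated with EGF at its EC50 level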); conditions: ME-180 AP-1-bla reporter, EGF-induced, beta-lactamase ratio, 5 h; at 7.69 µM (top of the series) unless noted
# In short: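 In this screen, ME-180 cells in Opti-MEM with 0.5% dialyzed FBS received EC50 EGF and compound titrations for 5 h. AP-1 reporter beta-lactamase was detected via CCF4 ratio, giving AC50 for positive and negative modulators.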
# [15] = target: Cytochrome P450 1A2 (Homo sapiens) (UniProt P05177); test: p450-cyp1a2 (AID 410; calls by dose curve; further: potency means the concentration at half of the fitted maximal effect); conditions: recombinant CYP1A2, luciferin-ME demethylation, luminescence; series mostly up to 57 µM
# In short: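 Human CYP1A2 (20nM) demethylated Luciferin-ME at its Km (100uM) in 100mM KPO4. After 10 min compound preincubation, NADPH regeneration ran the reaction 60 min at room temperature. Luciferin was read by luminescence, normalized to 57 uM furafylline.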
# [16] = qHTS Assay for Identification of Small Molecule Agonists for Hypoxia Response Element Signaling Pathway (AID 914; active means well fitted activation curve with a large enough effect in the signal ratio, with a control signal flat, not every such curve was filed as active; the % refers to the signal ratio; further: potency means the concentration at half of the fitted maximal effect); conditions: ME-180 (cervical carcinoma) HRE-bla reporter, beta-lactamase ratio, CoCl2, 17 h; activation: active compounds read high
# In short: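 Reporter activity (beta-lactamase, CCF4 460nm/530nm ratio) in HRE-bla ME-180 cells is recorded after 17 h compound exposure with EC50 CoCl2 at 37 degrees Celsius. AC50 values come from titration data.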
# [17] = target: Cytochrome P450 3A4 (Homo sapiens) (UniProt P08684); test: qHTS Assay for Inhibitors and Substrates of Cytochrome P450 3A4 (AID 884); conditions: recombinant CYP3A4, Luciferin-PPXE luminescence; series mostly up to 57.1 µM; further: potency means the concentration at half of the fitted maximal effect; nearly all actives have a fitted effect of over 50% in size
# In short: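 20 nM human CYP3A4 with 25 uM Luciferin-PPXE (at KM) in 200 mM KPO4, preincubated 10 min with compound; NADPH regeneration started a 60 min RT reaction. Luciferin detected by luminescence, normalized to 57 uM ketoconazole as full inhibition.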
# Chain of 3',5'-cyclic-AMP phosphodiesterase 4B (Homo sapiens) (Q07343 whole entry, looked up): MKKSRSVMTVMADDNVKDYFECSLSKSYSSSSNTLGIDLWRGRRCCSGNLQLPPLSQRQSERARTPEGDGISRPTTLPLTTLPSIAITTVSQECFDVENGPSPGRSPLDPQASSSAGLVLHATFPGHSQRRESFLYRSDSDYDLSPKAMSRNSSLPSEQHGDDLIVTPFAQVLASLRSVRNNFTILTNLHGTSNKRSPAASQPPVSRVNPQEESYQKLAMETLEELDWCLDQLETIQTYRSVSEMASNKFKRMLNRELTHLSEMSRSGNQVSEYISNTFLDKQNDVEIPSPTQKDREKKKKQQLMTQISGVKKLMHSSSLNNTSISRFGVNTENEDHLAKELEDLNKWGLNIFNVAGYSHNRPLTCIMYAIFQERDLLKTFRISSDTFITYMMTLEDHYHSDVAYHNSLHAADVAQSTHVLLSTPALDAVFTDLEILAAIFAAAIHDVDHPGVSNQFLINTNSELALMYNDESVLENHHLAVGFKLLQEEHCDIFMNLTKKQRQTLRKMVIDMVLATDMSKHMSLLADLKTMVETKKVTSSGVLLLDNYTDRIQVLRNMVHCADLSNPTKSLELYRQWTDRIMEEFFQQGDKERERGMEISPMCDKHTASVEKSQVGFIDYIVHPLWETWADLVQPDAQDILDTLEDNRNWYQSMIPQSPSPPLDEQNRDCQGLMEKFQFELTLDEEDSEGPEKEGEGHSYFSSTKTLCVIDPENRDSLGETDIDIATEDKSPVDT
# Chain of Glucocorticoid receptor (Homo sapiens) (P04150 whole entry, looked up, the tested form may be a part): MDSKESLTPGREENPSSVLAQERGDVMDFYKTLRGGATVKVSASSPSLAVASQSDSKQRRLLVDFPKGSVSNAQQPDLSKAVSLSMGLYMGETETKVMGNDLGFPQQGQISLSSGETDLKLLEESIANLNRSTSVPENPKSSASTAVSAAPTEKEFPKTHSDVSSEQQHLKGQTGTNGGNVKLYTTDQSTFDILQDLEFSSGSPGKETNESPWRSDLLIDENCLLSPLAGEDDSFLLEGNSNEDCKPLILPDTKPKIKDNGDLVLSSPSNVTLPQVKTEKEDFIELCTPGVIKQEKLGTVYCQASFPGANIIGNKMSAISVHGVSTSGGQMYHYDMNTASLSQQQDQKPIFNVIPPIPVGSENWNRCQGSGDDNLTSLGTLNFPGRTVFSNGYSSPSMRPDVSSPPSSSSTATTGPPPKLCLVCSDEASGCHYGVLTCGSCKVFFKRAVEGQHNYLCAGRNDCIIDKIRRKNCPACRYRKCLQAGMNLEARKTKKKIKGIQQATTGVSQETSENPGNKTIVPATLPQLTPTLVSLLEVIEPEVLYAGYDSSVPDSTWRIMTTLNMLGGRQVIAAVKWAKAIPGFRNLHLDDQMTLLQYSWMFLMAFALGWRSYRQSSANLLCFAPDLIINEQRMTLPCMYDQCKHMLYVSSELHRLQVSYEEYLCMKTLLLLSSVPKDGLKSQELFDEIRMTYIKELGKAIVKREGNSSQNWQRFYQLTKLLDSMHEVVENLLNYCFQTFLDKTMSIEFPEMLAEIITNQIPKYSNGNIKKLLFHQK
# Chain of Cytochrome P450 1A2 (Homo sapiens) (P05177 whole entry, looked up): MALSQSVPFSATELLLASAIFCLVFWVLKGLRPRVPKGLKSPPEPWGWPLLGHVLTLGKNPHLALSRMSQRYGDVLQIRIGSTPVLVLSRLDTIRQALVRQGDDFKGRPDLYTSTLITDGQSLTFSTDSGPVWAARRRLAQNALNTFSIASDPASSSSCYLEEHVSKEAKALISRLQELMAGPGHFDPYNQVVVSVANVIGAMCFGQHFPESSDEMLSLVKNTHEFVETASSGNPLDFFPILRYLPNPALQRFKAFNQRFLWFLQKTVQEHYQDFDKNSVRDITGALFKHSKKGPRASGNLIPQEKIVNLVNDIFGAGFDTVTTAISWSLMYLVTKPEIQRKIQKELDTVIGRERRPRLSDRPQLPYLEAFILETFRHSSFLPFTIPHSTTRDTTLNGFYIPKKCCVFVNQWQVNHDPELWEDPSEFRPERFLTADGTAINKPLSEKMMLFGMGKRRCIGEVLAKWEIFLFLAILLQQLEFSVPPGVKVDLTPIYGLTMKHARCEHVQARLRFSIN
# Chain of Ubiquitin carboxyl-terminal hydrolase 1 (Homo sapiens) (O94782 whole entry, looked up): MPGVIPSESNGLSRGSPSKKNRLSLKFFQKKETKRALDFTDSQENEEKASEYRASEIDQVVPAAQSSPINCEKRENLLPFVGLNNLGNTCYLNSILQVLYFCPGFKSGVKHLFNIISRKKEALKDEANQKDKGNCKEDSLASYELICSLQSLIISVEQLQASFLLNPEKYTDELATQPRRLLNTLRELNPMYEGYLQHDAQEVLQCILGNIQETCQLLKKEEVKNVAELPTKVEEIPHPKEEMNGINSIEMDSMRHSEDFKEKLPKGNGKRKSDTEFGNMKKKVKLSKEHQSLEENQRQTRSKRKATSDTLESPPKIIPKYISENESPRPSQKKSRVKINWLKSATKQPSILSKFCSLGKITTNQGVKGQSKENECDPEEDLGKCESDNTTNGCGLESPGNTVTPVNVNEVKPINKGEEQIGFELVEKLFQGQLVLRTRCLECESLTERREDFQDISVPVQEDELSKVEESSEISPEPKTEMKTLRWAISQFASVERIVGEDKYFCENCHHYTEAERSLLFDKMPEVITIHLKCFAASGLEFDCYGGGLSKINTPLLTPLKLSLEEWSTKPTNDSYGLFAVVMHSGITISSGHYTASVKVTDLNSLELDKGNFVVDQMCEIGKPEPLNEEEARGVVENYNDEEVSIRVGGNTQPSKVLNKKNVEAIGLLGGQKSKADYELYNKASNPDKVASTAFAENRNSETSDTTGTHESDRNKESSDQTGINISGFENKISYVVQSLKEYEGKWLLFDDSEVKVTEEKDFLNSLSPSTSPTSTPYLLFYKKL
# Chain of Lysosomal acid glucosylceramidase (Homo sapiens) (P04062 whole entry, looked up): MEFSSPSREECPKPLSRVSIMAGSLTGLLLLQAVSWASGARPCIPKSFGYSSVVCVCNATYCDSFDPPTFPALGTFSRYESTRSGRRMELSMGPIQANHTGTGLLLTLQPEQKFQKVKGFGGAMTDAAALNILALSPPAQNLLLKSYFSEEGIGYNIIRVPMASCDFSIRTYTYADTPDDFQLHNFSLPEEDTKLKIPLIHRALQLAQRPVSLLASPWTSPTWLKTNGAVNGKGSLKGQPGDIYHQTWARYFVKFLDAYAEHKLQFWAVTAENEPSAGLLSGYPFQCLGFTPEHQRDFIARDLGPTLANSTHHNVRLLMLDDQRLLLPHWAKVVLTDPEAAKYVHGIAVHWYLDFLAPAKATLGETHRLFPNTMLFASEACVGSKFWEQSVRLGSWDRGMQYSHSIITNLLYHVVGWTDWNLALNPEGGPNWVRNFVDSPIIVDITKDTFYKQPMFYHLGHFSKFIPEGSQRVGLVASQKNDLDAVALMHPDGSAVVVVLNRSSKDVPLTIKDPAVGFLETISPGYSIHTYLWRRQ
# Chain of Dual specificity protein kinase CLK4 (Homo sapiens) (Q9HAZ1 whole entry, looked up): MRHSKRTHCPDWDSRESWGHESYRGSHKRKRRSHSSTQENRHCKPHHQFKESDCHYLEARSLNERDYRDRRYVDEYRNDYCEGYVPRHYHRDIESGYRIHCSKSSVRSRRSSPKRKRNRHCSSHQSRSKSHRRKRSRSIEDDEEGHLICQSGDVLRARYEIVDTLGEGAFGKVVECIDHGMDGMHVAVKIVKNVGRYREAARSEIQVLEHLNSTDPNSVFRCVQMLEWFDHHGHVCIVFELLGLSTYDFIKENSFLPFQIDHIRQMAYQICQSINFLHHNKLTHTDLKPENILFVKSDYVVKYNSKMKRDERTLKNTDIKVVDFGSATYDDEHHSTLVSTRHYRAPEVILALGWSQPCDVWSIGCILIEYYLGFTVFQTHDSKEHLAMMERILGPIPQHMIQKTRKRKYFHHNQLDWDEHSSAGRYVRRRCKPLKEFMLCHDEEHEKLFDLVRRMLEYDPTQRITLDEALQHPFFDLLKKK
# Chain of Cytochrome P450 3A4 (Homo sapiens) (P08684 whole entry, looked up): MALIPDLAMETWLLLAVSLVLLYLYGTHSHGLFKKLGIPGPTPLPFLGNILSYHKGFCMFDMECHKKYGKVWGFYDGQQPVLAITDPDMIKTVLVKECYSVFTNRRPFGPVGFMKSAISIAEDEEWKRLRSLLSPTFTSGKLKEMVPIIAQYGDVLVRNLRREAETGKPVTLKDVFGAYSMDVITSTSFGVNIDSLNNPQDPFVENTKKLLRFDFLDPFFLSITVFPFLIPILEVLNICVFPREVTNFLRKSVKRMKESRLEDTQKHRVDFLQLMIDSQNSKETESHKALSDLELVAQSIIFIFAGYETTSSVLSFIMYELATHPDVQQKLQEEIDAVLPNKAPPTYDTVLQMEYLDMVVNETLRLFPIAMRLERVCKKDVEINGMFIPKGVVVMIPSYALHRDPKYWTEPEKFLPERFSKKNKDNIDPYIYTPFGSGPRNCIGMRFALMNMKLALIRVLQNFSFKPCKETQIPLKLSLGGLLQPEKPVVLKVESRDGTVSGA
Compound,Potency [1],"activity change, negative = inhibition [2]","activity, negative = inhibition [3]",Potency [4],Potency [5],Potency [6],Potency [7],Potency [8],Potency [9],Potency [10],Potency [11],Potency [12],outcome [13],"activity change, negative = inhibition [14]",Potency [15],Potency [16],Potency [17]
O=c1c(-c2ccc(F)cc2)nc2cnc(Oc3cccc(Cl)c3)nc2n1C[C@H]1CCCO1,> 11.4 µM,-18.3%,-26%,> 9.22 µM,> 46 µM,inactive,inactive,inactive,inactive,inactive,inactive,inactive,inactive,,,,
N#CCCn1c(=O)c(-c2cc(F)cc(F)c2)nc2cnc(N3CCOCC3)nc21,,20.1%,12.6%,> 9.22 µM,> 46 µM,inactive,inactive,inactive,inactive,inactive,inactive,inactive,inactive,2.2%,3.16 µM (active),,
CCNc1ncc2nc(-c3ccc(F)cc3)c(=O)n(-c3ccccc3)c2n1,> 11.4 µM,,,> 9.22 µM,,inactive,,,inactive,inactive,inactive,inactive,inactive,,0.398 µM (active),3.16 µM (active),
CC(=O)NCCNc1ncncc1-c1ccccc1CN(C)C,,-2.17%,0.764%,> 46 µM,> 46 µM,inactive,inactive,inactive,inactive,inactive,inactive,inactive,inactive,1.84%,25.1 µM (active),,
CN(C)c1ncc2nc(-c3ccccc3)c(=O)n(Cc3cccs3)c2n1,> 11.4 µM,,,> 9.22 µM,> 46 µM,,,inactive,inactive,inactive,inactive,inactive,inactive,,,3.16 µM (active),
COc1ccc(-n2c(=O)c(-c3cccs3)nc3cnc(Nc4ccccc4)nc32)cc1,> 11.4 µM,,-8.99%,> 9.22 µM,,inactive,inactive,,inactive,inactive,inactive,inactive,inactive,,,,
COc1cccc(Cn2c(=O)c(-c3ccc(Cl)cc3)nc3cnc(N4CCOCC4)nc32)c1,> 11.4 µM,,,> 9.22 µM,> 46 µM,inactive,inactive,,inactive,inactive,inactive,inactive,inactive,,,1.58 µM (active),
COc1ccc(CNc2ccnc(-c3ccc(N(C)C)cc3)n2)c(OC)c1,,-3.37%,-13.6%,> 46 µM,> 46 µM,inactive,inactive,inactive,inactive,inactive,inactive,inactive,inactive,8.69%,3.16 µM (active),,
CS(=O)(=O)Nc1cccc(-c2nccc(NCc3cccs3)n2)c1,> 11.4 µM,14.7%,-12.9%,> 46 µM,,inactive,inactive,,28.2 µM (active),35.5 µM (active),inactive,inactive,inactive,,,,
COc1ncc2ncc(=O)n(C3CC3)c2n1,,-8.58%,6.59%,> 9.22 µM,> 46 µM,inactive,1.58 µM (active),,inactive,inactive,inactive,inactive,inactive,-1.23%,10 µM (active),,
Cc1cccc(CNc2ccnc(-c3ccccc3Cl)n2)c1,,-3.52%,-10.7%,> 46 µM,> 46 µM,inactive,,inactive,inactive,inactive,inactive,28.2 µM (active),inactive,-2.43%,1.58 µM (active),,3.98 µM (active)
COc1cccc(Nc2ncc3ncc(=O)n(C[C@H]4CCCO4)c3n2)c1,> 11.4 µM,,,> 9.22 µM,> 46 µM,inactive,inactive,,1.41 µM (active),1.58 µM (active),0.794 µM (active),inactive,inactive,,,,
COc1ccc(-n2c(=O)c(CCc3ccccc3)nc3cnc(N4CCOCC4)nc32)cc1,,-7.5%,-13.2%,> 9.22 µM,> 46 µM,inactive,inactive,inactive,inactive,inactive,inactive,inactive,inactive,-17%,15.8 µM (active),,
CN1CCN(c2ncc3nc(-c4cccs4)c(=O)n(Cc4ccc(F)cc4)c3n2)CC1,> 11.4 µM,,,> 9.22 µM,> 46 µM,,inactive,,inactive,inactive,inactive,inactive,inactive,,,,
